Experimental findings from PubChem BioAssay AID588689 (Southern Research Specialized Biocontainment Screening …, 2011) are described below.

A word on the inhibition: it is the drop in the measured response relative to a control, in per cent.

The target in the assay is Genome polyprotein (Dengue virus type 2 (strain 16681-PDK53)) (UniProt P29991). The assay can be described thus: Dengue-2 NS5 methyltransferase inhibitors, primary screen, biochemical, confirmation dose response (AID 588689). The settings on record: Dengue-2 NS5 methyltransferase capping enzyme assay, at 25 µM, stronger effect = higher value.
[1] abbreviates: measured here: pilot screen replicate inhibition.

Structures are written as SMILES. The campaign covered roughly 340,000 compounds. About 1,000 (0.29%) were called active. No stated cut-off is given here; in the data, inconclusive means inhibition above about 29% without an active follow-up result; inactive means below that. Not all results are given here. Entries with a potency or affinity are not part of this list.

Consider `Cc1cc(C(=O)CSc2nnc(N)s2)c(C)n1Cc1ccco1`, for which the inhibition is -12.5% (inactive).
Consider `COc1ccccc1N1C(=O)C(Cl)=C(N2CCCC2)C1=O`, for which the inhibition was -1.98% (inactive). Further, the inhibition under setting [1] is 0.315%.
Turning to `COc1ccc(OC)c(N2C(=O)C(Cl)=C(N3CCCCC3)C2=O)c1`, the inhibition was 0.68% (inactive).
Still for that read-out and setting: the same measure for `CCc1ccc(N2CCN(C(=O)N3CCOCC3)CC2)cc1`: -8.84% (inactive); for `COc1ccc(N2C(=O)C(Cl)=C(N3CCCC3)C2=O)cc1`: -10.6% (inactive).
On the same count and under the same terms, the same measure for `CCOc1ccc(N2C(=O)c3ccccc3C2=O)cc1`: 1.62% (inactive); for `CCc1ccc(N2C(=O)C(Cl)=C(N3CCCCCC3)C2=O)cc1`: -5.23% (inactive).
`COc1ccc(N2C(=O)C(Cl)=C(N3CCN(Cc4ccccc4)CC3)C2=O)cc1`: the inhibition was -1.61% (inactive).
Same read-out and setting: the same measure for `CCOc1ccc(N2C(=O)CC(N3CCOCC3)C2=O)cc1` (centres undefined): -2.04% (inactive).
Same read-out and setting: the same measure for `COc1cccc(-c2nc3ccc(C(=O)N4CCCC(O)C4)cc3o2)c1` (centres undefined): -1.93% (inactive).
The same measure, in the same setting: the same measure for `CSc1ccc(CN(C)C(=O)c2ccc(S(=O)(=O)Nc3c(C)n(C)n(-c4ccccc4)c3=O)cc2)cc1`: -9.48% (inactive).
As for `CCOC(=O)CSc1nnnn1-c1cc(OC)ccc1OC`, the inhibition was -2.05% (inactive).
Same read-out and setting: the same measure for `C=CC[C@H](CC(=O)NCCO)C(=O)NCCOC(=O)[C@@H](CC=C)Cc1ccc(F)cc1`: -5.62% (inactive).
Consider `CCCNC(=O)N1C2=NC(C(=O)OC)=C(C(=O)OC)[C@@H]3N(Cc4ccccc4)c4ccccc4[C@]23C[C@H]1CO`, for which the inhibition is -2.73% (inactive).
For the compound `CCOC(=O)c1ccc2c(c1)C1C=CCC1C(C(=O)OCC)N2` (centres undefined), the inhibition is 10.8% (inactive).
The same measure, in the same setting: the same measure for `CC(=O)c1ccc2c(c1)C1C=CCC1C(c1ccncc1)N2` (centres undefined): 50.2% (inactive); for `O=C(O)c1ccc2c(c1)C1C=CCC1C(c1ccncc1)N2` (centres undefined): -11.1% (inactive); for `CCOC(=O)C1Nc2ccc(C)cc2C2C=CCC12` (centres undefined): 8.8% (inactive).
Consider `O=C(O)C1Nc2ccc(Br)cc2C2C=CCC12` (centres undefined), for which the inhibition was 55.7% (inactive).
Same read-out and setting: the same measure for `CCCC1Nc2ccc(C(=O)O)cc2C2C=CCC12` (centres undefined): 11.1% (inactive); for `CC(C)CNC(=O)C1Nc2ccc(C(F)(F)F)cc2C2C=CCC12` (centres undefined): 2.4% (inactive).
The same measure, in the same setting: the same measure for `CCOC(=O)C1Nc2ccc(Br)cc2C2C=CCC12` (centres undefined): 5.02% (inactive); for `CCN(CC)S(=O)(=O)c1ccc(N2CCOCC2)c(NC(=O)c2cc3ccccc3oc2=O)c1`: -2.2% (inactive); for `COC(CNC(=O)c1cnn2c(C)c(Cc3ccccc3)c(C)nc12)OC`: -1.46% (inactive).
Still for that read-out and setting: the same measure for `Cc1cc(NC(=O)CSc2nc3cc(Cl)ccc3o2)no1`: 1.78% (inactive); for `COc1ccc(NC(=S)NN2C(C)CCCC2C)cc1` (centres undefined): -6.57% (inactive); for `Cc1ccc(S(=O)(=O)N(C)CC(=O)N2CCCc3ccccc32)cc1`: 3.9% (inactive).
As to `COc1ccc(OC)c(S(=O)(=O)ON2C(=O)c3ccccc3C2=O)c1`, the inhibition is 12.6% (inactive).
The same measure, in the same setting: the same measure for `Cc1ccc(S(=O)(=O)ON2C(=O)c3cccc4cccc(c34)C2=O)cc1`: 14.2% (inactive); for `Cc1cc(C)c(C)c(S(=O)(=O)ON2C(=O)c3ccccc3C2=O)c1C`: -4.83% (inactive).
As for `Cc1ccc(S(=O)(=O)N2CCN(C(=O)CN3C(=O)c4ccccc4C3=O)CC2)c(C)c1`, the inhibition is -3.1% (inactive).
Still for that read-out and setting: the same measure for `COC(=O)c1ccnc(SCC(=O)c2ccccc2)c1`: -7.25% (inactive); for `Cc1cc(C)c(N2C(=O)C3C4CC(=O)C(c5ccccc54)C3C2=O)c(C)c1` (centres undefined): -3.14% (inactive).
Regarding `c1ccc(-c2nc3ccccc3c3nc4ccccc4n23)cc1`, the inhibition was 0.36% (inactive).
On the same count and under the same terms, the same measure for `On1c(-c2ccccc2)nc2ccccc21`: -0.77% (inactive); for `O=C(NCCN1CCOCC1)C1CC(=O)N(c2ccc(Cl)cc2)C1` (centres undefined): -16.7% (inactive).
In the case of `S=C(NCc1ccco1)Nc1ccc(Br)cn1`, the inhibition was -6.51% (inactive).
Same read-out and setting: the same measure for `Cc1ccccc1S(=O)(=O)N(CC(O)CN1CCCCC1)c1ccccc1` (centres undefined): -8.27% (inactive); for `CCOc1ccc(N2C(=O)/C(=C\c3ccccc3OC)S(=O)(=O)C2c2cccc([N+](=O)[O-])c2)cc1` (centres undefined): -7.02% (inactive).
Still for that read-out and setting: the same measure for `COc1ccc(C(=Cc2cc(OC)c(OC)cc2[N+](=O)[O-])C(=O)O)cc1`: -1.59% (inactive).
As for `COc1cc(C(=O)N2CCN(c3ccccc3)CC2)c([N+](=O)[O-])cc1OC`, the inhibition is -3.88% (inactive).
The same measure, in the same setting: the same measure for `CCOc1ccc(C(=O)Cc2cc(OC)c(OC)cc2[N+](=O)[O-])cc1`: -1.39% (inactive).
Same read-out and setting: the same measure for `CCOC(=O)C1CCCN(C(=O)c2cn(C)c(=O)c3cc(OC)c(OC)cc23)C1` (centres undefined): -5.65% (inactive); for `C#CCOCCOCCOCCNc1nc(N2CCOCC2)nc(N2CCN(C(=O)CCCCCCCCCCNC(=O)Cn3cc(CCCCCN)nn3)CC2)n1`: 9.92% (inactive); for `Cc1cc(Cl)ccc1OC(C)C(=O)N1CCCN(C(=O)C(C)Oc2ccc(Cl)cc2C)CC1` (centres undefined): -1.34% (inactive).
Consider `COc1ccc(C2(CNC(=O)CCC(=O)O)CCCC2)cc1OC`, for which the inhibition is -1.37% (inactive). Further, the inhibition under setting [1] is -4.84%.
Take `O=C(O)c1ccc(-c2cccc(Cl)c2)o1`: the inhibition is -4.79% (inactive).
The same measure, in the same setting: the same measure for `Cc1[nH][nH]c(=O)c1C(c1ccc(-c2ccc(Cl)cc2)o1)c1c(C)[nH][nH]c1=O`: 21% (inactive).
Same read-out and setting: the same measure for `Cc1[nH][nH]c(=O)c1C(c1ccc(-c2ccc(Cl)c(Cl)c2)o1)c1c(C)[nH][nH]c1=O`: 61.3% (inactive); for `O=Cc1ccc(-c2ccc(F)cc2)o1`: -6.55% (inactive); for `CCC(OC(=O)c1nsc(Cl)c1Cl)C(=O)NCC1CCCO1` (centres undefined): -4.98% (inactive).
The same measure, in the same setting: the same measure for `CCCc1cc(=O)oc2cc(C)cc(OC(C)C(=O)NCc3cccnc3)c12` (centres undefined): -9.54% (inactive).
Regarding `NC(=O)Cn1c(O)c(N=NC(=O)CNC(=O)/C=C/c2ccccc2)c2ccccc21`, the inhibition was 3.88% (inactive).
On the same count and under the same terms, the same measure for `CC(C)CC(COCc1cccc(Cl)c1)N1CCN(C(=O)c2cccc(C(F)(F)F)c2)CCC1=O` (centres undefined): 0.79% (inactive).
On the same count and under the same terms, the same measure for `CCOc1ccccc1CN1CCNC(=O)C1CC(=O)NC1CCCCCC1` (centres undefined): 7.85% (inactive); for `CC(C)CCn1c(SCC(=O)Nc2ccccc2C(F)(F)F)nc2nccnc2c1=O`: -2.66% (inactive); for `CCOC(=O)C1CCN(S(=O)(=O)c2ccc(CNC(=O)c3ccccc3)s2)CC1`: -13.1% (inactive).
